# Measured values published in PubChem BioAssay (EPA / NIEHS).
# Where “and” joins values, the source holds several entries; their conditions need not be identical. Equal entries are not always repeated. More than one record can exist for a structure, and the calls need not agree. Calls of active or inactive are those of the source. The calls were made as follows: active = hit-call score of the fitted dose curve at least 0.9, where 1 is the maximum; inactive = score below 0.9.
# Read-out: Insulin Like Growth Factor 1 (IGF1), IGF1 (gene 3479)
# Assay: LTEA_HepaRG_IGF1: Life Technologies and Expression Analysis (LTEA) Assay for Insulin Like Growth Factor 1 (IGF1) using HepaRG (AID 2283506)
# Settings: mRNA level, 48 h; actives raise or lower the signal
# Summary of the method: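 Using human HepaRG liver cells, IGF1 transcript induction or suppression is measured 48 h after dosing across eight concentrations capped at 100 uM. Values derive from bidirectional concentration-response fitting with DMSO as baseline.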
SMILES,AC50,outcome
N#Cc1cc(Br)c(O)c(Br)c1,17.4 µM (active),
CCOC(=O)C(Cl)Cc1cc(-n2nc(C)n(C(F)F)c2=O)c(F)cc1Cl (configuration not stated),,inactive
CC(C)Oc1cc(-n2nc(C(C)(C)C)oc2=O)c(Cl)cc1Cl,28.7 µM (active),
COc1nc(NC(C)C)nc(NC(C)C)n1,66.2 µM (active),
C=CCC1=C(C)C(OC(=O)C2C(C=C(C)C)C2(C)C)CC1=O (configuration not stated),79.6 µM (active) and 72 µM (active) and 50 µM (active),
CCc1nn(C)c(C(=O)NCc2ccc(C(C)(C)C)cc2)c1Cl,0.782 µM (active),
COc1cnc(OC)n2nc(NS(=O)(=O)c3c(OCC(F)F)cccc3C(F)(F)F)nc12,10.3 µM (active),
CCOC(=O)CC(SP(=S)(OC)OC)C(=O)OCC (configuration not stated),,inactive
Cc1cc(Cl)ccc1OCC(=O)O,,inactive
COP(=S)(OC)Oc1nc(Cl)c(Cl)cc1Cl,,inactive
CO/C=C(/C(=O)OC)c1ccccc1Oc1cc(Oc2ccccc2C#N)ncn1,79.8 µM (active) and 62.8 µM (active) and 74 µM (active),
CNC(=O)ON=CC(C)(C)SC,,inactive
CC(Oc1ccc(Cl)cc1Cl)C(=O)O (configuration not stated),,inactive
CCCCNC(=O)OCC#CI,,inactive
COC(=O)c1ccccc1C(=O)OC,,inactive
CN(C)C(=S)SSC(=S)N(C)C,,inactive
CCCCC(CC)COC(=O)c1ccccc1C(=O)OCC(CC)CCCC (configuration not stated),,inactive
C=CCC1=C(C)[C@@H](OC(=O)[C@@H]2[C@@H](C=C(C)C)C2(C)C)CC1=O,50 µM (active),
CON(C)C(=O)Nc1ccc(Cl)c(Cl)c1,50 µM (active),
C#CCOS(=O)OC1CCCCC1Oc1ccc(C(C)(C)C)cc1 (configuration not stated),19.5 µM (active),
CS/C(C)=N/OC(=O)N(C)SN(C)C(=O)O/N=C(\C)SC,,inactive
CCCN(CCC)c1c([N+](=O)[O-])cc(S(N)(=O)=O)cc1[N+](=O)[O-],93.4 µM (active),inactive
Oc1ccccc1-c1ccccc1,,inactive
COC(=O)C(C)Oc1ccc(Oc2ccc(Cl)cc2Cl)cc1 (configuration not stated),,inactive
O=C(O)c1nc(Cl)ccc1Cl,,inactive

# Read-out: Intercellular Adhesion Molecule 1 (ICAM1), ICAM1 (gene 3383)
# Assay: LTEA_HepaRG_ICAM1: Life Technologies and Expression Analysis (LTEA) Assay for Intercellular Adhesion Molecule 1 (ICAM1) using HepaRG (AID 2283507)
# Settings: mRNA level, 48 h; actives raise or lower the signal
# Summary of the method: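 ICAM1 transcript levels measured by qRT-PCR, normalized to three housekeeping genes (ACTB, GAPDH, POLR2A), after 48 h chemical exposure of HepaRG cells. Duplicate eight-point half-log series from 100 uM in 0.5% DMSO; gain or loss fitted against vehicle.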
SMILES,AC50,outcome
N#Cc1cc(Br)c(O)c(Br)c1,69.9 µM (active),
CCOC(=O)C(Cl)Cc1cc(-n2nc(C)n(C(F)F)c2=O)c(F)cc1Cl (configuration not stated),,inactive
CC(C)Oc1cc(-n2nc(C(C)(C)C)oc2=O)c(Cl)cc1Cl,,inactive
COc1nc(NC(C)C)nc(NC(C)C)n1,,inactive
C=CCC1=C(C)C(OC(=O)C2C(C=C(C)C)C2(C)C)CC1=O (configuration not stated),,inactive
CCc1nn(C)c(C(=O)NCc2ccc(C(C)(C)C)cc2)c1Cl,2.34 µM (active),
COc1cnc(OC)n2nc(NS(=O)(=O)c3c(OCC(F)F)cccc3C(F)(F)F)nc12,,inactive
CCOC(=O)CC(SP(=S)(OC)OC)C(=O)OCC (configuration not stated),,inactive
Cc1cc(Cl)ccc1OCC(=O)O,,inactive
COP(=S)(OC)Oc1nc(Cl)c(Cl)cc1Cl,,inactive
CO/C=C(/C(=O)OC)c1ccccc1Oc1cc(Oc2ccccc2C#N)ncn1,83.5 µM (active) and 87.8 µM (active) and 88.9 µM (active),
CNC(=O)ON=CC(C)(C)SC,,inactive
CC(Oc1ccc(Cl)cc1Cl)C(=O)O (configuration not stated),,inactive
CCCCNC(=O)OCC#CI,,inactive
COC(=O)c1ccccc1C(=O)OC,,inactive
CN(C)C(=S)SSC(=S)N(C)C,,inactive
CCCCC(CC)COC(=O)c1ccccc1C(=O)OCC(CC)CCCC (configuration not stated),,inactive
C=CCC1=C(C)[C@@H](OC(=O)[C@@H]2[C@@H](C=C(C)C)C2(C)C)CC1=O,,inactive
CON(C)C(=O)Nc1ccc(Cl)c(Cl)c1,,inactive
C#CCOS(=O)OC1CCCCC1Oc1ccc(C(C)(C)C)cc1 (configuration not stated),,inactive
CS/C(C)=N/OC(=O)N(C)SN(C)C(=O)O/N=C(\C)SC,,inactive
CCCN(CCC)c1c([N+](=O)[O-])cc(S(N)(=O)=O)cc1[N+](=O)[O-],94.8 µM (active) and 85.4 µM (active),inactive
Oc1ccccc1-c1ccccc1,,inactive
COC(=O)C(C)Oc1ccc(Oc2ccc(Cl)cc2Cl)cc1 (configuration not stated),,inactive
O=C(O)c1nc(Cl)ccc1Cl,,inactive

# Read-out: Insulin-like growth factor-binding protein 1 (IGFBP1), IGFBP1 (gene 3484)
# Assay: LTEA_HepaRG_IGFBP1: Life Technologies and Expression Analysis (LTEA) Assay for Insulin-like growth factor-binding protein 1 (IGFBP1) using HepaRG (AID 2283508)
# Settings: mRNA level, 48 h; actives raise or lower the signal
# Summary of the method: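 Read-out is qRT-PCR transcript level normalized to three housekeeping genes, fitted in both directions against 0.5% DMSO. Differentiated HepaRG cells received eight half-log concentrations (top 100 uM) in duplicate for 48 h in serum-free induction medium.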
SMILES,AC50,outcome
N#Cc1cc(Br)c(O)c(Br)c1,19.3 µM (active),
CCOC(=O)C(Cl)Cc1cc(-n2nc(C)n(C(F)F)c2=O)c(F)cc1Cl (configuration not stated),,inactive
CC(C)Oc1cc(-n2nc(C(C)(C)C)oc2=O)c(Cl)cc1Cl,76.8 µM (active),
COc1nc(NC(C)C)nc(NC(C)C)n1,,inactive
C=CCC1=C(C)C(OC(=O)C2C(C=C(C)C)C2(C)C)CC1=O (configuration not stated),,inactive
CCc1nn(C)c(C(=O)NCc2ccc(C(C)(C)C)cc2)c1Cl,2.34 µM (active),
COc1cnc(OC)n2nc(NS(=O)(=O)c3c(OCC(F)F)cccc3C(F)(F)F)nc12,,inactive
CCOC(=O)CC(SP(=S)(OC)OC)C(=O)OCC (configuration not stated),,inactive
Cc1cc(Cl)ccc1OCC(=O)O,,inactive
COP(=S)(OC)Oc1nc(Cl)c(Cl)cc1Cl,,inactive
CO/C=C(/C(=O)OC)c1ccccc1Oc1cc(Oc2ccccc2C#N)ncn1,63.6 µM (active) and 72.5 µM (active) and 76.7 µM (active),
CNC(=O)ON=CC(C)(C)SC,,inactive
CC(Oc1ccc(Cl)cc1Cl)C(=O)O (configuration not stated),,inactive
CCCCNC(=O)OCC#CI,,inactive
COC(=O)c1ccccc1C(=O)OC,,inactive
CN(C)C(=S)SSC(=S)N(C)C,,inactive
CCCCC(CC)COC(=O)c1ccccc1C(=O)OCC(CC)CCCC (configuration not stated),,inactive
C=CCC1=C(C)[C@@H](OC(=O)[C@@H]2[C@@H](C=C(C)C)C2(C)C)CC1=O,,inactive
CON(C)C(=O)Nc1ccc(Cl)c(Cl)c1,50 µM (active),
C#CCOS(=O)OC1CCCCC1Oc1ccc(C(C)(C)C)cc1 (configuration not stated),14.6 µM (active),
CS/C(C)=N/OC(=O)N(C)SN(C)C(=O)O/N=C(\C)SC,,inactive
CCCN(CCC)c1c([N+](=O)[O-])cc(S(N)(=O)=O)cc1[N+](=O)[O-],92.9 µM (active) and 36.6 µM (active) and 78.9 µM (active),
Oc1ccccc1-c1ccccc1,,inactive
COC(=O)C(C)Oc1ccc(Oc2ccc(Cl)cc2Cl)cc1 (configuration not stated),,inactive
O=C(O)c1nc(Cl)ccc1Cl,,inactive
